According to the supplement of paper PMC10849652:
Targets with a hit are over-represented here; the source holds about 7,900 in all. About 0.6% of all pairs of compound and target were hits. Values without a mark were called inactive.

Assays:
Experiment in all cases: log2 fold change, soluble protein after heating vs DMSO (PISA); higher = thermal stabilisation; K562 cells, 10 uM, 30 min; active = over 0.2 and 3.5 SD of the protein, either way, in both replicates (recomputed)
[1] = compound: CC1=C(C=C(C=C1)NC(=O)C2=CC(=CC=C2)C(C)(C)C#N)NC3=CC4=C(C=C3)N=CN(C4=O)C
How it was run: (§1)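 Quantification of soluble protein used TMTpro 16plex LC-MS/MS, with channel sums equalised. Samples were the supernatant after 21,000xg for 90 min of pooled aliquots from K562 cells (2×10^6 cells/mL) treated with 10 μM compound for 30 min, heated for 3 min over 48°C-58°C, and extracted in PBS with 0.5% NP-40 at 4°C. Values, from duplicates, describe thermal stability against control samples on a log2 fold-change scale.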

[2] = compound: CC1=C(C=C(C=C1)NC(=O)C2=CC(=CC=C2)N(C)C)NC(=O)C3=CC=C(C=C3)O
How it was run: as §1

[3] = compound: CC1=CC=C(C=C1)SC2=C3C=C(SC3=CN=C2)C(=O)N
How it was run: as §1

[4] = compound: CC1=NC(=CC=C1)C2=C(N=C(N2)C(C)(C)C)C3=CC4=NC=CN=C4C=C3
How it was run: as §1

[5] = compound: CCCCN(Cc1ccc(C(=O)NO)cc1)C(=O)Nc1ccccc1 [Nexturastat A]
How it was run: as §1

[6] = compound: CCCS(=O)(=O)Nc1ccc(F)c(C(=O)c2c[nH]c3ncc(-c4ccc(Cl)cc4)cc23)c1F [vemurafenib]
How it was run: as §1

[7] = compound: CCCS(=O)(=O)Nc1ccc(F)c(C(=O)c2c[nH]c3ncc(Cl)cc23)c1F
How it was run: as §1

[8] = compound: CCCc1cc(C)[nH]c(=O)c1CNC(=O)c1cc(-c2ccnc(N3CCN(C)CC3)c2)cc2c1cnn2C(C)C
How it was run: as §1

[9] = compound: CCN(CC)Cc1ccc2cc(COC(=O)Nc3ccc(C(=O)NO)cc3)ccc2c1 [givinostat]
How it was run: as §1

[10] = compound: CCN(CCCOc1ccc2c(Nc3cc(CC(=O)Nc4cccc(F)c4)[nH]n3)ncnc2c1)CCOP(=O)(O)O [barasertib]
How it was run: as §1

[11] = compound: CC[C@@H]1C(=O)N(C)c2cnc(Nc3ccc(C(=O)NC4CCN(C)CC4)cc3OC)nc2N1C1CCCC1
How it was run: as §1

[12] = compound: CC[C@@H]1C(=O)N(C)c2cnc(Nc3ccc(C(=O)N[C@H]4CC[C@H](N5CCN(CC6CC6)CC5)CC4)cc3OC)nc2N1C(C)C [volasertib]
How it was run: as §1

[13] = compound: CC[C@H](C)N1C=C(C2=C(C=C(C=C21)C3=CN=C(C=C3)N4CCNCC4)C(=O)NCC5=C(C=C(NC5=O)C)C)C
How it was run: as §1

[14] = compound: CC[C@H](C)[C@@H](C(=O)N[C@@H]([C@@H](C)O)C(=O)N[C@@H](CC(C)C)C(=O)[C@]1(CO1)C)NC(=O)[C@H]([C@@H](C)CC)N(C)C(=O)C [epoxomicin]
How it was run: as §1

[15] = compound: CCn1c(C(=O)N(C2CC2)C2CC2)cc2c3c(ncn3C)c(Nc3cc(C)n(C)n3)nc21
How it was run: as §1

[16] = compound: CCn1cc(-c2ccnc3[nH]c(-c4cccc(CN(C)C)c4)cc23)c(-c2ccc(NC(=O)N(C)C)cc2)n1
How it was run: as §1

[17] = compound: CN(C)CC(=O)Nc1ccc2[nH]c(=O)c3ccccc3c2c1
How it was run: as §1

[18] = compound: CN(CCOC1=CC=C(C=C1)C[C@H]2C(=O)NC(=O)S2)C3=CC=CC=N3 (racemic) [rosiglitazone]
How it was run: as §1

[19] = compound: CN1C2=C(C3=C1C(=O)N(N=C3)CC4=CC(=CC=C4)N)SC(=C2)S(=O)C
How it was run: as §1

[20] = compound: CN1CCC(CNc2ccc3ncc(-c4cccc(OC(F)(F)F)c4)n3n2)CC1
How it was run: as §1

Sequence of UniProt Q16891 (Q16891 whole entry, looked up): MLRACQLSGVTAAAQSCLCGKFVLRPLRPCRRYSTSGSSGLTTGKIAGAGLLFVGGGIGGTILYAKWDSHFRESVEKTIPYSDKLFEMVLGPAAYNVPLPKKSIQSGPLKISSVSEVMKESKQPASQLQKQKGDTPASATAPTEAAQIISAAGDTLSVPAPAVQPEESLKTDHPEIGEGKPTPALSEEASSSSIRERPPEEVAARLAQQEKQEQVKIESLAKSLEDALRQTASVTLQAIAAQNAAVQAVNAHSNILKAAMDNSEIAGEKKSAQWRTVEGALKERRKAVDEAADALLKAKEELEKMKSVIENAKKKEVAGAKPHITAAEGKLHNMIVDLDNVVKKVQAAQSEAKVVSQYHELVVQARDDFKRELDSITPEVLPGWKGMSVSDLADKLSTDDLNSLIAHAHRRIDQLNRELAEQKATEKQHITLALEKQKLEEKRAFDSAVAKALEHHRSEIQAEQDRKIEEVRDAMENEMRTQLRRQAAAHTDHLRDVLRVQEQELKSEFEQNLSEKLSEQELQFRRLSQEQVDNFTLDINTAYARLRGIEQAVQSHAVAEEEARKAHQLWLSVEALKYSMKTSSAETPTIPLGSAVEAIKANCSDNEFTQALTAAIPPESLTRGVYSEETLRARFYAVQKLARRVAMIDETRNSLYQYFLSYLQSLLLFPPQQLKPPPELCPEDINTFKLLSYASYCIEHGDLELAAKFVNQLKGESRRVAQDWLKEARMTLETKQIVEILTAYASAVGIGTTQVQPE
Sequence of UniProt Q86X29 (Q86X29 whole entry, looked up): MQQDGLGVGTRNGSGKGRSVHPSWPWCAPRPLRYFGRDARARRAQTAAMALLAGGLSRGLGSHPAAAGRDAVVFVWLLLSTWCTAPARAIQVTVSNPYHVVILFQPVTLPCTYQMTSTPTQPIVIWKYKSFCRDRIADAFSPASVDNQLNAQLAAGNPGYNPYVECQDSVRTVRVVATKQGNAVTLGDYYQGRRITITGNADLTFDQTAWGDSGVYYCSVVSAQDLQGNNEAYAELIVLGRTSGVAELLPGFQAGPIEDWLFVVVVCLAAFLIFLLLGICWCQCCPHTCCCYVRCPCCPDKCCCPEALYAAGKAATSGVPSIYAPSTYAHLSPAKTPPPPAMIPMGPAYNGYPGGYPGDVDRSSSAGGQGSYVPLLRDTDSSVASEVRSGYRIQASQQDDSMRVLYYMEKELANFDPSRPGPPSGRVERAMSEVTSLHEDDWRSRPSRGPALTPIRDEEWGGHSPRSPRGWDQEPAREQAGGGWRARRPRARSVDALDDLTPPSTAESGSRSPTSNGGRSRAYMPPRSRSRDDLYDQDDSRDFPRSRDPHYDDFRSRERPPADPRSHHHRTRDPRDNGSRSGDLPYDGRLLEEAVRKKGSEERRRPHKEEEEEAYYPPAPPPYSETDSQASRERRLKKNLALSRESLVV
Sequence of UniProt O95568 (O95568 whole entry, looked up): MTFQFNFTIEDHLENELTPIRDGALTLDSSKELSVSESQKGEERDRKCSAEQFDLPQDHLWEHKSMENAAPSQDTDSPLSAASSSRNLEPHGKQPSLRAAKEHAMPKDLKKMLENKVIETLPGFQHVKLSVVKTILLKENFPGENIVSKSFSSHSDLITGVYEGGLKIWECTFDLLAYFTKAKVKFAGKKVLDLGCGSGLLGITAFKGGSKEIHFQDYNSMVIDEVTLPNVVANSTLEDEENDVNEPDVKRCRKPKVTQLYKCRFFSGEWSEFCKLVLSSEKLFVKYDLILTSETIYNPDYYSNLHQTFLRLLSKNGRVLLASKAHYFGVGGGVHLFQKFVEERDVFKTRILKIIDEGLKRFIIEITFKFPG
Sequence of UniProt P13473 (P13473 whole entry, looked up): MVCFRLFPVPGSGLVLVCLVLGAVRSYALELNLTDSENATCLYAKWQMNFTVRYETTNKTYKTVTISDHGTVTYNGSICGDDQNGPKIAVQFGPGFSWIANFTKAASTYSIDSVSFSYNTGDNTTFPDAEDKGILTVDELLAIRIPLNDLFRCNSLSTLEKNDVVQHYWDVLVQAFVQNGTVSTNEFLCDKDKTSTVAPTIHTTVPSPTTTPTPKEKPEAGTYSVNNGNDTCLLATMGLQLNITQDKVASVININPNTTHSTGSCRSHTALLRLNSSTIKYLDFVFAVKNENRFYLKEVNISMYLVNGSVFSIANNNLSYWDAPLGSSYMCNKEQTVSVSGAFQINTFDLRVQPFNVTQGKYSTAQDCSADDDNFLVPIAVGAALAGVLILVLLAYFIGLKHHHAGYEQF
Sequence of UniProt P36507 (P36507 whole entry, looked up): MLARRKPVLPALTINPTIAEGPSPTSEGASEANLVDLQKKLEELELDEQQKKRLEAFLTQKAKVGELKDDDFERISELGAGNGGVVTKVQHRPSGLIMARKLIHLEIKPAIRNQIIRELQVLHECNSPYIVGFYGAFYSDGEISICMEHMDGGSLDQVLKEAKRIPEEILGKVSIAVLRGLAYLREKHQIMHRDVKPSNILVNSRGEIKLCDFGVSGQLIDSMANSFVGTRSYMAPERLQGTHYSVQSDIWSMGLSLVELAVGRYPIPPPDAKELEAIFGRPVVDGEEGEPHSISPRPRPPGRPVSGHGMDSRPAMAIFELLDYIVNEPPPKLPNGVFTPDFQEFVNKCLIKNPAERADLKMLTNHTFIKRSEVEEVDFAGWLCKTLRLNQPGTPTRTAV
Sequence of UniProt P49006 (P49006 whole entry, looked up): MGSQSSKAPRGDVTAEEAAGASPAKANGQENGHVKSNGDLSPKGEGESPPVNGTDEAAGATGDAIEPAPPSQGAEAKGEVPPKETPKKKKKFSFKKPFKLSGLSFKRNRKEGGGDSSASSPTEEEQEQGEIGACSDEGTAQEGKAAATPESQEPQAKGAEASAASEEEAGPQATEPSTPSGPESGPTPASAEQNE
Sequence of UniProt Q9H6V9 (Q9H6V9 whole entry, looked up): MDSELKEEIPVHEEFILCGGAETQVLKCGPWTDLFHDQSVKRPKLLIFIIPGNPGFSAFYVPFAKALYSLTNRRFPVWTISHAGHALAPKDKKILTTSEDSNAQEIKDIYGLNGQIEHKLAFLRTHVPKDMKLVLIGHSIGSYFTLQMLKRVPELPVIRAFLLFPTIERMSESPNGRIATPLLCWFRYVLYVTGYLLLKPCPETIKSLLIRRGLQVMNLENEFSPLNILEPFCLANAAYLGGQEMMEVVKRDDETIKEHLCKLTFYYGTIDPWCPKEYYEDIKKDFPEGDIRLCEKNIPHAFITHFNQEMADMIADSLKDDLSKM
Sequence of UniProt Q8IWA4 (Q8IWA4 whole entry, looked up): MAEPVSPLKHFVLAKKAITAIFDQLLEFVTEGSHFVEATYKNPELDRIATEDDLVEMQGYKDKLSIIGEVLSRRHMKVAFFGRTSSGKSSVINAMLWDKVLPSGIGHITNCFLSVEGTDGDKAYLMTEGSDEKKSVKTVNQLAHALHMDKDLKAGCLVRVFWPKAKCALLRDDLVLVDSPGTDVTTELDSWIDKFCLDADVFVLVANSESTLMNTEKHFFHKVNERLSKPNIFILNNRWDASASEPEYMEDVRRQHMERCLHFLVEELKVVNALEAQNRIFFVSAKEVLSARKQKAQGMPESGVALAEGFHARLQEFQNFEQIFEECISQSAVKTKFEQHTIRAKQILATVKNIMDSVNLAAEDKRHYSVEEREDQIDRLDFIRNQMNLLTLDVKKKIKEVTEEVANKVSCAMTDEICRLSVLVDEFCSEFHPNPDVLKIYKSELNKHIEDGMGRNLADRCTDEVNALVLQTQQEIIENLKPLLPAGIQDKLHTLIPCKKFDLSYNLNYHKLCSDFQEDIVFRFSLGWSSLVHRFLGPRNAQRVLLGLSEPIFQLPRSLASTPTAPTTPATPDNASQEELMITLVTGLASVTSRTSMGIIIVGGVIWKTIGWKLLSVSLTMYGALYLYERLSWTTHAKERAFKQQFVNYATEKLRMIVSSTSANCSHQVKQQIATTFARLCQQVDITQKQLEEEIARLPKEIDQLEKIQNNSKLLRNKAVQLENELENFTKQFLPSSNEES
Sequence of UniProt Q07666 (Q07666 whole entry, looked up): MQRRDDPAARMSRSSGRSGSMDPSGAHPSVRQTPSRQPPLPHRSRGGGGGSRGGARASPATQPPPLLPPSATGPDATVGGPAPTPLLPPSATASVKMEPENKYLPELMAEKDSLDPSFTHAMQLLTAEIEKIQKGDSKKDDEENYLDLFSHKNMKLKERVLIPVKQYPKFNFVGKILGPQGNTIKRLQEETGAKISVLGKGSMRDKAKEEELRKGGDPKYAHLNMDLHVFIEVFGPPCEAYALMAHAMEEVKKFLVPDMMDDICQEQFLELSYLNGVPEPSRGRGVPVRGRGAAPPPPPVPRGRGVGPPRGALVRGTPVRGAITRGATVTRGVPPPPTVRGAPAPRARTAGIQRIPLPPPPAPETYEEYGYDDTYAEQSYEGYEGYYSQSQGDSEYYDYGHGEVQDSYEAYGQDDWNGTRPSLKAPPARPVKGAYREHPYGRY
Sequence of UniProt Q14681 (Q14681 whole entry, looked up): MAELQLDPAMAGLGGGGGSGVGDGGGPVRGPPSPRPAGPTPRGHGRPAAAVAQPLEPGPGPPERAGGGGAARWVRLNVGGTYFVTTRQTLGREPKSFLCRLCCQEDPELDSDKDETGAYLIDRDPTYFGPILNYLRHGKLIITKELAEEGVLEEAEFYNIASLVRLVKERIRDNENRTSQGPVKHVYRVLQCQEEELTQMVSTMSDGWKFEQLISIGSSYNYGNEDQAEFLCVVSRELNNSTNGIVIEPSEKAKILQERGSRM
Sequence of UniProt Q96AQ8 (Q96AQ8 whole entry, looked up): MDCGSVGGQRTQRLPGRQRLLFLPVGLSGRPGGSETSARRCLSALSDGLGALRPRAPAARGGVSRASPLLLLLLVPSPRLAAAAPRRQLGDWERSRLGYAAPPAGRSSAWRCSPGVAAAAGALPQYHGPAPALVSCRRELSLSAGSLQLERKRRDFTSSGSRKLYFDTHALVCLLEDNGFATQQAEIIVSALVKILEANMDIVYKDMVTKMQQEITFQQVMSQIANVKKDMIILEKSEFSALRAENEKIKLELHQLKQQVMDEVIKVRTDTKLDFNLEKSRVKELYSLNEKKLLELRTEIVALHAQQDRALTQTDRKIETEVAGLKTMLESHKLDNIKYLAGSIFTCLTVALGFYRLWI

Target	log2 fold change [1]	log2 fold change [2]	log2 fold change [3]	log2 fold change [4]	log2 fold change [5]	log2 fold change [6]	log2 fold change [7]	log2 fold change [8]	log2 fold change [9]	log2 fold change [10]	log2 fold change [11]	log2 fold change [12]	log2 fold change [13]	log2 fold change [14]	log2 fold change [15]	log2 fold change [16]	log2 fold change [17]	log2 fold change [18]	log2 fold change [19]	log2 fold change [20]
LSR (UniProt Q86X29)	-0.051	0.016	-0.05	-0.05	-0.074	-0.028	-0.061	-0.019	-0.046	-0.016	0.109	0.068	-0.02	-0.021	-0.013	0.011	-0.033	0.011	-0.001	0.214 (active)
MCCC2 (UniProt Q9HCC0)	0.048	-0.028	0.026	0.04	-0.04	0.011	0.013	-0.028	-0.049	-0.02	0.003	0.038	-0.032	-0.018	-0.007	-0.013	0.003	0.012	-0.031	0.027
METTL18 (UniProt O95568)	-0.026	0.018	-0.032	0.028	-0.164	0.014	0.05	-0.042	-0.245	0.012	0.02	-0.159	0.032	-0.058	0.08	0	0.006	0.062	0.005	0.015
LDAH isoform 2 (UniProt Q9H6V9)	-0.026	-0.008	0	-0.024	0.032	0.044	0.024	-0.04	0.059	0.031	-0.062	-0.374 (active)	0.007	-0.052	-0.011	-0.148	0.049	-0.031	-0.137	-0.688 (active)
MAPRE3 (UniProt Q9UPY8)	0	-0.002	-0.021	0.074	-0.07	0.041	0.06	0.136	-0.037	0.027	-0.105	-0.226	0.101	0.01	0.009	-0.041	-0.009	0.051	-0.068	-0.061
MFN1 (UniProt Q8IWA4)	-0.007	0.035	0.039	-0.04	-0.032	-0.061	-0.021	-0.19	0.053	0.016	-0.099	-0.136	-0.056	0.079	0.015	-0.024	-0.025	0.32	-0.045	-0.295 (active)
MAP2K2 (UniProt P36507)	-0.018	0.013	0.009	0.028	-0.001	-0.008	-0.002	0.17	0.014	0.011	-0.12	0.084	0.077	0.044	-0.02	-0.06	0.022	0.04	-0.056	-0.1
MCUR1 (UniProt Q96AQ8)	0	-0.067	-0.01	0.012	-0.06	0.018	-0.041	-0.079	-0.033	-0.008	0.022	0.137	0.006	0.009	-0.027	-0.041	-0.038	0.025	-0.042	-0.115
KCTD10 (UniProt Q9H3F6)	-0.055	0.022	-0.025	0.017	0.051	-0.013	-0.029	0.024	0.025	0.021	0.046	0.022	0.055	-0.019	0	-0.01	0.023	0.04	0.003	0.257 (active)
LRPPRC (UniProt P42704)	0.264	-0.054	0.222	0.336	0.282	0.227	0.264	-0.005	0.417	0.369	-0.413	-0.801	0.161	0.277	-0.243	0.01	0.334	0.214	0.177	-0.323
LAMP2 (UniProt P13473)	0	0.093	-0.043	0.066	-0.104	0.05	0.048	-0.028	-0.02	0.007	0.018	0.069	-0.023	0.083	-0.009	0.019	0.059	0.007	-0.016	-0.032
MARCKSL1 (UniProt P49006)	0.039	0.011	-0.111	0.032	-0.127	0.005	-0.125	0.005	0.041	0.034	-0.055	0.038	0.021	-0.055	0.02	-0.015	-0.044	0.012	-0.08	0.147
MAP1LC3B2 (UniProt A6NCE7)	0.021	-0.034	-0.029	0.04	-0.028	0.088	0.01	0.041	0.038	0	-0.074	-0.072	0.05	0	-0.003	0.004	0	0.044	-0.015	0.108
IMMT isoform 2 (UniProt Q16891)	0.053	0.074	-0.05	0.002	-0.155	-0.006	0.018	0.325	0.045	0.081	-0.043	-0.046	-0.002	-0.052	0.074	-0.031	0.086	-0.009	0.067	0.249
KCTD2 (UniProt Q14681)	-0.421	0.087	-0.343	-0.084	0.072	-0.164	-0.468	-0.163	0.078	0.018	0.003	0.029	-0.033	-0.052	0.007	-0.024	-0.068	-0.024	0.049	-0.623
KHDRBS1 (UniProt Q07666)	0.086	-0.006	-0.082	0.111	0.077	0.075	-0.068	0.034	0.005	-0.106	0.148	0.106	0.074	-0.029	0.016	-0.096	-0.007	-0.028	-0.04	0.116
